Data as given in PubChem BioAssay.
Several values for one entry are separate records, joined by “and”; a condition that tells them apart may be missing. Identical values can stand only once. Results filed as inconclusive are left out. Activity calls are given as the source filed them.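 Rule for the calls, unless noted: active = normalized viability below 100% at a tested concentration; inactive = the rest.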

How the values were obtained:
[1] = viability loss in pontine glioma line – cell-based, SU-DIPG-XVII, MIPE5.0, CellTiter-Glo, qHTS, dose response (AID 1347060; cut-off not given, nearly all actives have AC50 up to about 26 µM;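 note: cells exposed to compound for 48 hours before viability readout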); conditions: CellTiter-Glo ATP luminescence
[2] = viability loss in pontine glioma line – cell-based, JHH-DIPG-1, MIPE4.0, CellTiter-Glo, qHTS, dose response (AID 1347062; cut-off not given, nearly all actives have AC50 up to about 27 µM;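 note: cells exposed to compound for two days before readout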); conditions: JHH-DIPG-1 viability, CellTiter-Glo ATP luminescence
[3] = viability loss in pontine glioma line – cell-based, SU-DIPG-IV, MIPE4.0, CellTiter-Glo, qHTS, dose response (AID 1347063; cut-off not given, nearly all actives have AC50 up to about 30 µM;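 note: compound exposure lasted 48 hours before the viability readout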); conditions: CellTiter-Glo ATP luminescence
[4] = viability loss in pontine glioma line – cell-based, SU-DIPG-XIII, MIPE5.0, CellTiter-Glo, qHTS, dose response (AID 1347064; cut-off not given, nearly all actives have AC50 up to about 23 µM;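 note: cells exposed to compound for 48 hours before the viability read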); conditions: CellTiter-Glo ATP luminescence
[5] = viability loss in pontine glioma line – cell-based, SU-DIPG-XXV, MIPE5.0, CellTiter-Glo, qHTS, dose response (AID 1347065; cut-off not given, nearly all actives have AC50 up to about 26 µM;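 note: cells exposed to compound for 48 hours before ATP readout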); conditions: CellTiter-Glo ATP luminescence
[6] = JHH-DIPG-1 glioma cell viability, MIPE5.0 library, CellTiter-Glo luminescence, qHTS (AID 1347067; cut-off not given, nearly all actives have AC50 up to about 26 µM;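 note: cells exposed to compound for 48 hours before readout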); conditions: JHH-DIPG-1 glioma viability, CellTiter-Glo ATP luminescence
[7] = growth inhibition of DIPG cells – cell-based, MIPE5.0 library, qHTS (AID 1347068; cut-off not given, nearly all actives have IC50 up to about 30 µM;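 note: cells exposed to compound for 48 hours before viability readout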); conditions: SU-DIPG-XXV viability
[8] = viability loss with induced miR-34 in A549 – imaging, A549 dox-inducible miR-34, nuclei and caspase counts, primary screen (AID 1347080;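 active = compounds whose cell count with miR-34 switched on is under 0.7 times the count with it off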); conditions: A549 miR-34 inducible, Hoechst nuclei count, 48 h
[9] = compounds altering HSF1 focus formation in cells – imaging, Selleck Cancer Library (AID 1347162; in the data active = plate-normalised HSF1 focus index below about 0.46); conditions: human cells, HSF1 nuclear foci imaging, at 10 µM; SSMD: measured here: HSF1 foci SSMD mean; cell count: measured here: cell number; plate-normalised HSF1 focus index: stronger effect = lower value
[10] = MELAS cybrid and Rieske KO viability enhancers – cell-based, MELAS cybrids, Rieske KO mouse fibroblasts, CellTiter-Glo, primary screen (AID 1508586;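 active = mean z-score across replicates of 1.96 or higher in either the MELAS or the Rieske mutant cell line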;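 note: z relative to plate mean and SD of compound and empty wells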); conditions: low glucose
[11] = drug combination growth inhibition, ovarian cancer – cell-based, oncology-focused library, rucaparib conditional, profiling panel (AID 1508598); conditions: patient-derived ovarian cancer cells, CellTiter-Glo viability, 144 h, stronger effect = lower value
[12] = stronger effect = lower value, cell number ratio, induced over uninduced
[13] = measured here: relative caspase fold change +Dox/-Dox
[14] = measured here: total cells with miR-34 induction, stronger effect = lower value
[15] = measured here: total cells without miR-34 induction
[16] = MELAS cybrid survival, CellTiter-Glo 48 h, stronger effect = higher value
[17] = Rieske KO mouse fibroblast survival, CellTiter-Glo 72 h
[18] = at 0.000305 µM, OCI-C5x cells, with rucaparib 10 µM, 100% = cells with rucaparib alone
[19] = at 0.000305 µM, OCI-C5x cells, without rucaparib
[20] = at 0.000305 µM, OCI-P5x cells, with rucaparib 20 µM, 100% = cells with rucaparib alone
[21] = at 0.000305 µM, OCI-P5x cells, without rucaparib
[22] = at 0.00122 µM, OCI-C5x cells, with rucaparib 10 µM, 100% = cells with rucaparib alone
[23] = at 0.00122 µM, OCI-C5x cells, without rucaparib
[24] = at 0.00122 µM, OCI-P5x cells, with rucaparib 20 µM, 100% = cells with rucaparib alone
[25] = at 0.00122 µM, OCI-P5x cells, without rucaparib
[26] = at 0.00488 µM, OCI-C5x cells, with rucaparib 10 µM, 100% = cells with rucaparib alone
[27] = at 0.00488 µM, OCI-C5x cells, without rucaparib
[28] = at 0.00488 µM, OCI-P5x cells, with rucaparib 20 µM, 100% = cells with rucaparib alone
[29] = at 0.00488 µM, OCI-P5x cells, without rucaparib
[30] = at 0.0195 µM, OCI-C5x cells, with rucaparib 10 µM, 100% = cells with rucaparib alone
[31] = at 0.0195 µM, OCI-C5x cells, without rucaparib
[32] = at 0.0195 µM, OCI-P5x cells, with rucaparib 20 µM, 100% = cells with rucaparib alone
[33] = at 0.0195 µM, OCI-P5x cells, without rucaparib
[34] = at 0.0781 µM, OCI-C5x cells, with rucaparib 10 µM, 100% = cells with rucaparib alone
[35] = at 0.0781 µM, OCI-C5x cells, without rucaparib
[36] = at 0.0781 µM, OCI-P5x cells, with rucaparib 20 µM, 100% = cells with rucaparib alone
[37] = at 0.0781 µM, OCI-P5x cells, without rucaparib
[38] = at 0.313 µM, OCI-C5x cells, with rucaparib 10 µM, 100% = cells with rucaparib alone
[39] = at 0.313 µM, OCI-C5x cells, without rucaparib
[40] = at 0.313 µM, OCI-P5x cells, with rucaparib 20 µM, 100% = cells with rucaparib alone
[41] = at 0.313 µM, OCI-P5x cells, without rucaparib
[42] = at 1.25 µM, OCI-C5x cells, with rucaparib 10 µM, 100% = cells with rucaparib alone
[43] = at 1.25 µM, OCI-C5x cells, without rucaparib
[44] = at 1.25 µM, OCI-P5x cells, with rucaparib 20 µM, 100% = cells with rucaparib alone
[45] = at 1.25 µM, OCI-P5x cells, without rucaparib
[46] = at 5 µM, OCI-C5x cells, with rucaparib 10 µM, 100% = cells with rucaparib alone
[47] = at 5 µM, OCI-C5x cells, without rucaparib
[48] = at 5 µM, OCI-P5x cells, with rucaparib 20 µM, 100% = cells with rucaparib alone
[49] = at 5 µM, OCI-P5x cells, without rucaparib

COc1cc2c(Nc3ccc(Cl)c(Cl)c3F)ncnc2cc1OCC1C[C@@H]2CN(C)C[C@@H]2C1 (some centres undefined)
active: AC50 [1] 5.25 µM | AC50 [2] 18.7 µM | AC50 [3] 6.62 µM | AC50 [4] 8.33 µM | AC50 [5] 7.42 µM and 8.33 µM | AC50 [6] 4.68 µM and 2.35 µM | IC50 [7] 18.6 µM and 16.6 µM

CC(C)(C)c1cnc(CSc2cnc(NC(=O)C3CCNCC3)s2)o1
7130: cell count [9]
active: AC50 [1] 0.118 µM | AC50 [2] 0.166 µM | AC50 [3] 0.264 µM | AC50 [4] 0.833 µM | AC50 [5] 0.742 µM | AC50 [6] 1.18 µM | IC50 [7] 934 nM | viability [11, 26] 100% | viability [11, 31] 98.5% | viability [11, 35] 100% | viability [11, 38] 94.4% | viability [11, 39] 97% | viability [11, 40] 95.6% | viability [11, 41] 85.8% | viability [11, 42] 9.76% | viability [11, 43] 9.99% | viability [11, 44] 22.5% | viability [11, 45] 14% | viability [11, 46] 12% | viability [11, 47] 10.8% | viability [11, 48] 20.3% | viability [11, 49] 11%
-1.89: z-score [10, 17]
1470: cell count [8, 14]
0.418: SSMD [9]
1520: cell count [8, 15]
inactive: fold change [8, 12] 0.966 | plate-normalised HSF1 focus index [9] 1.03 | z-score [10, 16] 0.429 | viability [11, 18] 114% | viability [11, 19] 105% | viability [11, 20] 112% | viability [11, 21] 111% | viability [11, 22] 108% | viability [11, 23] 104% | viability [11, 24] 103% | viability [11, 25] 106% | viability [11, 27] 103% | viability [11, 28] 110% | viability [11, 29] 104% | viability [11, 30] 108% | viability [11, 32] 105% | viability [11, 33] 110% | viability [11, 34] 108% | viability [11, 36] 101% | viability [11, 37] 104%
1.56: fold change [8, 13]

COc1ccc(S(=O)(=O)N(C(C)=O)c2ccccc2/C=C/c2cc[n+]([O-])cc2)cc1
active: AC50 [1] 1.48 µM | AC50 [2] 0.935 µM | AC50 [3] 0.372 µM | AC50 [4] 2.63 µM | AC50 [5] 1.18 µM | AC50 [6] 1.86 µM

NC1(c2ccc(-c3nc4ccn5c(=O)[nH]nc5c4cc3-c3ccccc3)cc2)CCC1
active: AC50 [1] 16.6 µM | AC50 [2] 23.5 µM | AC50 [3] 14.8 µM | AC50 [4] 6.61 µM | AC50 [5] 1.86 µM | AC50 [6] 6.61 µM | IC50 [7] 18600 nM | viability [11, 36] 98.1% | viability [11, 37] 98.2% | viability [11, 40] 90.4% | viability [11, 44] 88.6%
6650: cell count [9]
inactive: fold change [8, 12] 0.999 | plate-normalised HSF1 focus index [9] 1.19 | z-score [10, 16] -0.154 | viability [11, 18] 119% | viability [11, 19] 118% | viability [11, 20] 117% | viability [11, 21] 108% | viability [11, 22] 119% | viability [11, 23] 126% | viability [11, 24] 102% | viability [11, 25] 112% | viability [11, 26] 111% | viability [11, 27] 129% | viability [11, 28] 103% | viability [11, 29] 106% | viability [11, 30] 110% | viability [11, 31] 119% | viability [11, 32] 100% | viability [11, 33] 104% | viability [11, 34] 119% | viability [11, 35] 133% | viability [11, 38] 131% | viability [11, 39] 141% | viability [11, 41] 110% | viability [11, 42] 107% | viability [11, 43] 150% | viability [11, 45] 103% | viability [11, 46] 134% | viability [11, 47] 144% | viability [11, 48] 104% | viability [11, 49] 106%
3.02: SSMD [9]
4130: cell count [8, 14]
-0.0056: z-score [10, 17]
1.72: fold change [8, 13]
4140: cell count [8, 15]
